# Source: PubChem BioAssay (NCATS)
# “And” between values parts separate entries of the source, which are not always exact repeats. Equal entries are not always repeated. Inconclusive results are not listed. Unmarked numbers belong to inactive results. The source made the active and inactive calls. Calls follow the shape of the dose curve; as a rule, active = well fitted curve in the direction sought with a large enough effect; inconclusive = small, poorly fitted or top-dose-only effect, or another doubt; inactive = no such curve, though single readings can be large or run the other way.
# Assay: qHTS Assay for Identifying Gametocytocidal Compounds (AID 743244);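 as to max response: actives lower the fluorescent signal which means gametocytes are killed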
# Settings: P. falciparum 3D7 stage III-V gametocytes, alamarBlue, 72 h; max response: active compounds read low
# Method in brief: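 In this qHTS viability screen, late-stage 3D7 gametocytes are incubated with compound for 72 h, then with alamarBlue for 24 h; reduced resorufin fluorescence marks killing.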
# % is scaled to controls: 0 for no effect and ±100 for the full control effect; potency is read from the fitted curve at half-maximal effect.
Structure (SMILES),max response,Potency
C[C@H]1CC[C@]2(NC1)O[C@H]1C[C@H]3[C@@H]4CC[C@H]5C[C@@H](O)CC[C@]5(C)[C@H]4CC[C@]3(C)[C@H]1[C@@H]2C,2.92%,
C[C@]12C[C@H]3S[C@H]3C[C@@H]1CC[C@@H]1[C@@H]2CC[C@]2(C)[C@@H](O)CC[C@@H]12,1.49%,
O=C1CN(O)C(c2ccccc2)=c2cc(Cl)ccc2=N1,0.268%,
O=C(CS(=O)C(c1ccccc1)c1ccccc1)NO (centres undefined),-0.968%,
CN1C2CCC1CC(OC(c1ccccc1)c1ccc(Cl)cc1)C2 (centres undefined),,17.8 µM (active)
CN(C)[C@H](Cc1ccccc1)c1ccccc1,-4.16%,
c1cc2c(c(NC3=NCCN3)c1)CCCC2,-7.43%,
CNC1(c2ccccc2Cl)CCCCC1=O (centres undefined),16% and -7.76%,
CCCC(C)C1(CC)C(=O)NC(=O)NC1=O (centres undefined),-3.05%,
Cc1cccc(C(C)c2cnc[nH]2)c1C (centres undefined),17.3%,
CCC1(CC)C(=O)NC(=O)N(C)C1=O,-12.2%,
NCC[C@H](O)C(=O)N[C@@H]1C[C@H](N)[C@@H](O[C@H]2O[C@H](CN)[C@@H](O)[C@H](O)[C@H]2N)[C@H](O[C@@H]2O[C@H](CO)[C@@H](O)[C@H]2O)[C@H]1O,16.1%,
O=C(OCCN1CCCCC1)C(O)(c1ccccc1)c1ccccc1,6.84%,
CCC/C=C/C=C/C(=O)O[C@H]1/C(=C/C(=O)OC)C[C@H]2C[C@H]([C@@H](C)O)OC(=O)C[C@H](O)C[C@@H]3C[C@H](OC(C)=O)C(C)(C)[C@](O)(C[C@@H]4C/C(=C/C(=O)OC)C[C@H](/C=C/C(C)(C)[C@]1(O)O2)O4)O3,-10.9%,
